From PubChem BioAssay (NCATS)
Several values for one entry are separate records, joined by “and”; a condition that tells them apart may be missing. Equal values may be shown once. Values without a mark were called inactive. Inconclusive results are not listed. Where a call stands in place of a potency, no number is given. Activity calls are given as the source filed them. Unless noted, calls come from the whole dose curve; as a rule, active = well fitted curve in the direction sought with a large enough effect; inconclusive = small, poorly fitted or top-dose-only effect, or another doubt; inactive = no such curve, though single readings can be large; an effect the other way counts as inactive or inconclusive.

Assays:
[1] = MultiTox-Fluor Cytotoxicity Assay - LYMP1-002 - Dead Cells (AID 960); note: nearly all actives have a fitted effect of over 60% in size; note: potency is the fitted concentration of half-maximal effect
How it was run: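 LYMP1-002 cells 2500/well; 5 hr 37 C pre-incubation; compound 16 hr 37 C; MultiTox-Fluor reagent 60 min RT; dead-cell fluor Ex/Em 485/520. Norm. to DMSO (0%) vs 15 uM tetraoctylammonium bromide (100%); Hill AC50.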

[2] = Cell Viability - LYMP2-008 (AID 980); note: nearly all actives have a fitted effect of over 60% in size; note: potency is the fitted concentration of half-maximal effect
How it was run: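 qHTS, human lymphoblastoid line, 2500 cells/well; 5 hr preincubation, 24 hr compound, 37 C. CellTiter-Glo ATP luminescence. AC50 via Hill equation. Tetraoctylammonium bromide positive control.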

[3] = molecular target: Vitamin D3 receptor (Homo sapiens) (UniProt P11473); test: qHTS assay for small molecule antagonists of vitamin D receptor signaling (AID 588541; calls by dose curve; note: potency is the fitted concentration of half-maximal effect)
Vitamin D3 receptor (Homo sapiens), sequence (P11473 whole entry, looked up): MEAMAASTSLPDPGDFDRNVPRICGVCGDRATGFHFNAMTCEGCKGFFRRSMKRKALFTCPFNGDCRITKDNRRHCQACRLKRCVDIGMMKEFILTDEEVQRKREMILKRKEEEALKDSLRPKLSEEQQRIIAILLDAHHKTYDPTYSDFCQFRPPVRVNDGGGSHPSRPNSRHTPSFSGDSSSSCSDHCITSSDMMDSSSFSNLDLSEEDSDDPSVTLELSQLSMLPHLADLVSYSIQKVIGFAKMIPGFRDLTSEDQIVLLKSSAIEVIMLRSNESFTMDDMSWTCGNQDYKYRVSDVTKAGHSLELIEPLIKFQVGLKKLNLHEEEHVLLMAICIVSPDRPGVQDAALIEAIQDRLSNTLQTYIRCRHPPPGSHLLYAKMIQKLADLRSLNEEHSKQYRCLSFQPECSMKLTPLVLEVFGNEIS
How it was run: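 Antagonist-mode beta-lactamase reporter assay: HEK293T VDR-UAS-bla cells were exposed to titrated compound alongside 1-alpha,25-dihydroxyvitamin D3 at 3 nM final for 16 h. Values were normalized to the 50 nM agonist control and DMSO basal, with IC50 and efficacy from Hill equation fits.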

[4] = molecular target: Vitamin D3 receptor (Homo sapiens) (UniProt P11473); test: qHTS assay for small molecule agonists of vitamin D receptor signaling (AID 588543; calls by dose curve)
How it was run: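 Reporter cells (HEK293T, VDR-UAS-bla) were seeded in medium with 2% charcoal-stripped serum and incubated 5 h, then compounds in concentration series were added for 16 h at 37 °C. Stimulation was scaled between DMSO basal and 50 nM 1α,25-dihydroxyvitamin D3.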

[5] = molecular target: Thyroid hormone receptor beta (Homo sapiens) (UniProt P10828); test: qHTS assay for small molecule agonists of thyroid hormone receptor beta signaling (AID 588545; calls by dose curve)
Thyroid hormone receptor beta (Homo sapiens), sequence (P10828 whole entry, looked up): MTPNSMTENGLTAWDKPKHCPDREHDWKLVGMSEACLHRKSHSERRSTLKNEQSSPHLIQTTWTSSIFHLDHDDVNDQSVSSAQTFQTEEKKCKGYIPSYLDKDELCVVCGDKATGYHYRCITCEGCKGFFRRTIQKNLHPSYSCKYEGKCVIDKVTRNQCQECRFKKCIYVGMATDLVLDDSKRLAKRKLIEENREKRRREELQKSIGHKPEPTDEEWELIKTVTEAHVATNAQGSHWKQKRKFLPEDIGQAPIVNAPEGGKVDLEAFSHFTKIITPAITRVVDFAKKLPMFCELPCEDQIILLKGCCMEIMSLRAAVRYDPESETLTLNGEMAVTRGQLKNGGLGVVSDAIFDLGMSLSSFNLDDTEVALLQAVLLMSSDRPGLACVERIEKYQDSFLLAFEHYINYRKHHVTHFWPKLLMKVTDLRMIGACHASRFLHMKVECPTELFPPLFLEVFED
How it was run: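 Efficacy and EC50 values derive from Hill fits of qHTS titration data, normalized to 10 nM T3 and DMSO-only wells. HEK 293 reporter cells were stimulated for 18 hrs at 37 C, with beta-lactamase activity measured by CCF4 fluorescence.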

[6] = qHTS assay for small molecule disruptors of the mitochondrial membrane potential - 1 hr assay (AID 651754; calls by dose curve; note: nearly all actives have a fitted effect of over 35% in size; note: potency is the fitted concentration of half-maximal effect)
How it was run: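 HepG2, 2,000 cells/well, overnight attachment; cpd or DMSO 1 hr, 37C/5% CO2; Mito-MPS dye 30 min, 37C; fluorescence monomer (490/535) and aggregate (540/590).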

[7] = qHTS assay for environmental chemicals that activate the Aryl hydrocarbon Receptor (AhR) signaling pathway (AID 651777); settings: 1A2-DRE human hepatoma cells, luciferase, 24 h; activation: active compounds read high; note: nearly all actives have a fitted effect of over 15% in size; note: potency is the fitted concentration of half-maximal effect
How it was run: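 1A2-DRE human hepatoma reporter line; 1,200 cells/well; cmpd or DMSO 24 h, 37 C/5% CO2; One-Glo 30 min RT; luciferase lum.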

[8] = molecular target: Nuclear receptor ROR-gamma (Homo sapiens) (UniProt P51449); test: qHTS assay for small molecule antagonists of the retinoid-related orphan receptor gamma (ROR-gamma) signaling pathway (AID 651802); note: nearly all actives have a fitted effect of over 60% in size; note: potency is the fitted concentration of half-maximal effect
Nuclear receptor ROR-gamma (Homo sapiens), sequence (P51449 whole entry, looked up): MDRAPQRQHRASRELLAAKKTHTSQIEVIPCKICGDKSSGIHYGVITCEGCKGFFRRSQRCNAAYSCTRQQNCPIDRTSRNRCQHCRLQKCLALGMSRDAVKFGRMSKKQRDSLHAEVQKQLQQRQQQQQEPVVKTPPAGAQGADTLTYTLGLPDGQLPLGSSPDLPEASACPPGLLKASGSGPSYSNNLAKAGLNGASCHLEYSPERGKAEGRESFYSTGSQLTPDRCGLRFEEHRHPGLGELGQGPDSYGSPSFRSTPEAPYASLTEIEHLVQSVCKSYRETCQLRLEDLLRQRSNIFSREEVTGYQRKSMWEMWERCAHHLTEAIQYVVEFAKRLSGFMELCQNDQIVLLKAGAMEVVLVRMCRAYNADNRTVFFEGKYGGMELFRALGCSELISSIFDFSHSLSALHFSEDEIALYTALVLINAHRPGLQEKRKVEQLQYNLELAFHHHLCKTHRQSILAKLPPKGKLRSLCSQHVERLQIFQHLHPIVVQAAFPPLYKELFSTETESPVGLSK
How it was run: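 CHO, TET-inducible ROR + RORE-LUC reporter, 1536-well qHTS. Compound pinned, doxycycline added, 16hr 37C/5% CO2. ONE-Glo, 30 min RT, luminescence; signal drop scored as antagonism.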

[9] = qHTS assay for small molecule antagonists of the retinoid-related orphan receptor gamma (ROR-gamma) signaling pathway - cell viability counter screen (AID 720652; active = well fitted curve in the direction sought with a large enough effect in the repeat runs; an effect the other way counts as inactive or inconclusive;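 note: compound exposure lasted 16 hr before ATP read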; note: potency is the fitted concentration of half-maximal effect)
How it was run: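 Luminescence from CellTiter-Glo after 30 min at room temperature reported cellular ATP as the cytotoxicity measure. Cells were the CHO reporter line with doxycycline-induced ROR-gamma expression, exposed to compound for 16 hr at 37 C.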

[10] = molecular target: Nuclear receptor subfamily 1 group I member 2 (Rattus norvegicus) (UniProt Q9R1A7); test: qHTS assay for small molecule activators of the rat pregnane X receptor (rPXR) signaling pathway (AID 651751; call rule not given here); settings: rPXR reporter cells, luciferase (One-Glo), 24 h
Nuclear receptor subfamily 1 group I member 2 (Rattus norvegicus), sequence (Q9R1A7 whole entry, looked up): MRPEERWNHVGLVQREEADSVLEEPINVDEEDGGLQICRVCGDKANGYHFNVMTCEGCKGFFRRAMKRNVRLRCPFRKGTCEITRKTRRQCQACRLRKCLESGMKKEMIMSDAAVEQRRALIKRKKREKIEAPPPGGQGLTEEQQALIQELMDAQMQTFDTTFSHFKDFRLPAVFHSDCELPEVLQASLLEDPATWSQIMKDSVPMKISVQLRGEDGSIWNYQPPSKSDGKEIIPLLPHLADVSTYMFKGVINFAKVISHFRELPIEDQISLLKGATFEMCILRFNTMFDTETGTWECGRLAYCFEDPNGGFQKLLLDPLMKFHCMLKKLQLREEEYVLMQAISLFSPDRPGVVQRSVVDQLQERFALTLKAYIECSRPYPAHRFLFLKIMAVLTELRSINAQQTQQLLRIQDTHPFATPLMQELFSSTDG

[11] = qHTS assay for small molecule activators of the human pregnane X receptor (PXR) signaling pathway (AID 720659; call rule not given here)
[12] = Cell Viability - LYMP2-012 (AID 982);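 note: cellular ATP by luciferase luminescence where a drop means cytotoxicity; cells exposed to compound for one day before reading; nearly all actives have a fitted effect of over 55% in size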; note: potency is the fitted concentration of half-maximal effect
[13] = Cell Viability - LYMP2-001 (AID 921); note: nearly all actives have a fitted effect of over 70% in size; note: potency is the fitted concentration of half-maximal effect
How it was run: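 Steps: seed 2500 lymphoblastoid cells/well; 5 hr, 37 C; add compound; 24 hr, 37 C; CellTiter-Glo reagent, 30 min room temperature; read luminescence. Concentration-response modeled by Hill equation for AC50.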

[14] = Cell Viability - LYMP2-005 (AID 967); note: potency is the fitted concentration of half-maximal effect
How it was run: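 Acute cytotoxicity is scored as a concentration-dependent drop in intracellular ATP in human lymphoblastoid LYMP2-005 cells after 24 h compound treatment. ATP is quantified by luciferase luminescence, and AC50 is derived by Hill-equation modelling.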

[15] = Cell Viability - LYMP2-016 (AID 984);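 note: cells exposed to compound for 24 hours at 37 °C; nearly all actives have a fitted effect of over 55% in size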; note: potency is the fitted concentration of half-maximal effect
How it was run: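 Cells were seeded at 2500 per well and rested 5 hr before a 24 hr compound exposure at 37 C. Viability was then gauged as cellular ATP by luciferase luminescence, with AC50 values fitted to the Hill equation.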

[16] = Cell Viability - LYMP2-018 (AID 985); note: nearly all actives have a fitted effect of over 50% in size; note: potency is the fitted concentration of half-maximal effect
How it was run: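 Luminescent ATP signal (CellTiter-Glo, read after 30 min at room temperature) reports viable cells after 24 hr compound treatment at 37 C. Concentration-response data were fitted to the standard Hill equation for AC50.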

[17] = Cell Viability - LYMP2-020 (AID 986); note: nearly all actives have a fitted effect of over 55% in size; note: potency is the fitted concentration of half-maximal effect
How it was run: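 Luminescent ATP signal (CellTiter-Glo, 30 min at room temperature) is the read-out after 24 h compound treatment of lymphoblastoid cells at 37 C. AC50 values come from Hill-equation fits across concentrations.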

[18] = Cell Viability - LYMP2-022 (AID 987); note: nearly all actives have a fitted effect of over 55% in size; note: potency is the fitted concentration of half-maximal effect
How it was run: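 qHTS: human lymphoblastoid cells 2500/well; 5 hr 37 C; cpd added; 24 hr 37 C; CellTiter-Glo, 30 min RT; luminescence. AC50 via Hill fit; tetraoctylammonium bromide positive ctrl.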

[19] = Cell Viability - LYMP2-024 (AID 988); note: nearly all actives have a fitted effect of over 60% in size; note: potency is the fitted concentration of half-maximal effect
How it was run: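 Steps: seed 2500 cells/well, 5 hr 37 C; add compound, 24 hr 37 C; add CellTiter-Glo, 30 min room temperature; read luminescence. AC50 derived by Hill modelling of concentration-dependent ATP loss.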

Compound | Potency [1] | Potency [2] | Potency [3] | outcome [4] | outcome [5] | Potency [6] | activation [7] | Potency [8] | Potency [9] | max response [10] | outcome [11] | Potency [12] | Potency [13] | Potency [14] | Potency [15] | Potency [16] | Potency [17] | Potency [18] | Potency [19] | Potency [7]
CO[C@H]1/C=C/O[C@@]2(C)Oc3c(C)c(O)c4c(O)c(c5c(c4c3C2=O)NC2(CCN(CC(C)C)CC2)N=5)=NC(=O)/C(C)=C\C=C\[C@H](C)[C@H](O)[C@@H](C)[C@@H](O)[C@@H](C)[C@H](OC(C)=O)[C@@H]1C | inactive | inactive | inactive | inactive | inactive | inactive | -1.73% | inactive | inactive | 7.05% |  |  |  |  |  |  |  |  |  | 
c1cc(OCC2CO2)cc(OCC2CO2)c1 (configuration not stated) |  |  |  | inactive | inactive |  | 4% and -2.73% |  |  | -8.72% and -4.5% | inactive |  |  |  |  |  |  |  |  | 
Oc1ccc2cc(SSc3ccc4cc(O)ccc4c3)ccc2c1 | inactive |  |  |  | inactive | 66.8 µM (active) |  |  |  | -6.62% |  | 50.1 µM (active) |  |  |  |  |  |  |  | 
Cc1ccc(S(=O)(=O)Oc2ccc(N=Nc3ccc(-c4ccc(N=Nc5c(O)ccc6cc(S(=O)(=O)O)cc(S(=O)(=O)O)c56)c(C)c4)cc3C)cc2)cc1 |  |  | inactive | inactive | inactive |  | -2.33% |  | inactive | -4.06% | inactive |  |  |  |  |  |  |  |  | 
O=C1OC(O)C(C(Cl)Cl)=C1Cl (configuration not stated) | 31.6 µM (active) | 25.1 µM (active) | 44.7 µM (active) | inactive |  | inactive | -0.209% |  | 26.6 µM (active) | -3.61% | inactive | 20 µM (active) | 20 µM (active) | 15.8 µM (active) | 25.1 µM (active) | 25.1 µM (active) | 25.1 µM (active) | 15.8 µM (active) | 12.6 µM (active) | 
Cc1cc(Nc2ccc(O)cc2)ccc1N |  | 50.1 µM (active) | inactive | inactive | inactive |  |  | 21.1 µM (active) |  | -2.27% | inactive | 39.8 µM (active) | 31.6 µM (active) | 39.8 µM (active) | 50.1 µM (active) | 39.8 µM (active) | 39.8 µM (active) | 31.6 µM (active) | 25.1 µM (active) | 
c1ccc2c(c1)-c1cccc3c1c-2cc1ccccc13 | inactive | inactive |  |  |  | inactive |  |  |  |  |  | inactive | inactive | inactive | inactive | inactive | inactive | inactive | inactive | 7.08 µM (active)
C=CC(=O)OCCOCCOC(=O)C=C | 25.1 µM (active) | 31.6 µM (active) |  |  | inactive | inactive | 2.82% |  | inactive | 9.16% | inactive | 12.6 µM (active) | 12.6 µM (active) | 10 µM (active) | 20 µM (active) | 15.8 µM (active) | 15.8 µM (active) | 12.6 µM (active) | 12.6 µM (active) | 
CC(=O)Nc1ccc(C(=O)CCl)cc1 | 15.8 µM (active) | 6.31 µM (active) | 25.1 µM (active) |  |  | inactive | 3.94% | 9.44 µM (active) | 18.8 µM (active) |  |  | 5.01 µM (active) | 3.98 µM (active) |  | 7.94 µM (active) | 7.94 µM (active) | 5.01 µM (active) | 3.98 µM (active) | 3.16 µM (active) | 
C=C(C)c1ccccc1 | inactive | inactive | inactive | inactive |  | inactive |  | inactive | inactive | 0.462% | inactive | inactive | inactive | inactive | inactive | inactive | inactive | inactive | inactive | 
Nc1ccc2cc3ccccc3cc2c1 | inactive | inactive |  |  |  | 3.76 µM (active) |  | inactive | inactive |  |  | inactive | inactive | inactive | inactive | inactive | inactive | inactive | inactive | 
CCC(C)Nc1ccc(NC(C)CC)cc1 (configuration not stated) |  | 3.98 µM (active) | 6.31 µM (active) | inactive | inactive |  | -3.51% | 13.3 µM (active) | 8.41 µM (active) |  |  | 3.98 µM (active) | 5.01 µM (active) | 6.31 µM (active) | 5.01 µM (active) | 3.16 µM (active) | 5.01 µM (active) | 2.51 µM (active) | 2 µM (active) | 
Cc1cc(O)c(C(C)(C)C)cc1Sc1cc(C(C)(C)C)c(O)cc1C | 31.6 µM (active) | 31.6 µM (active) |  | inactive |  | 10.6 µM (active) | -3.69% and -11.4% | 4.22 µM (active) | 18.8 µM (active) |  |  | 39.8 µM (active) | 39.8 µM (active) |  | 50.1 µM (active) | 50.1 µM (active) | 31.6 µM (active) | 31.6 µM (active) | 39.8 µM (active) | 
O=Cc1ccc(Cl)c(Cl)c1 | inactive | inactive | inactive | inactive | inactive | inactive |  | inactive | inactive | -0.904% | inactive | inactive | inactive | inactive | inactive | inactive | inactive | inactive | inactive | 
O=[N+]([O-])c1cc([N+](=O)[O-])c2ccc(S(=O)(=O)O)cc2c1O | inactive | inactive |  |  |  | inactive |  |  | inactive |  |  | inactive | inactive | inactive | inactive | inactive | inactive | inactive | inactive | 
O=C1OC2(c3cc(Br)c(O)c(Br)c3Oc3c2cc(Br)c(O)c3Br)c2c(Cl)c(Cl)c(Cl)c(Cl)c21 |  |  | inactive |  |  |  | -2.87% | inactive |  |  |  |  |  | inactive | inactive |  | inactive |  | inactive | 
